These results are taken from article PMC7862700, “An all-to-all approach to the identification of sequence-specific readers for epigenetic DNA modifications on cytosine”.

What all share (assay): DAPPL (digital affinity profiling via proximity ligation, sequencing); 10 mM Tris-HCl pH 7.5, 50 mM NaCl, 1 mM DTT, 4% glycerol, room temperature, 30 min; GST-TFs on glutathione beads, 16-mer random dsDNA library, 0.1% formaldehyde crosslink after washing; high values mean tight binding
What all share (settings): protein: recombinant; tags: N-terminal GST; dsDNA, one strand shown

In experiment [1] the target is T1, ERF (Homo sapiens, UniProt P50548 1-548).
T1 sequence: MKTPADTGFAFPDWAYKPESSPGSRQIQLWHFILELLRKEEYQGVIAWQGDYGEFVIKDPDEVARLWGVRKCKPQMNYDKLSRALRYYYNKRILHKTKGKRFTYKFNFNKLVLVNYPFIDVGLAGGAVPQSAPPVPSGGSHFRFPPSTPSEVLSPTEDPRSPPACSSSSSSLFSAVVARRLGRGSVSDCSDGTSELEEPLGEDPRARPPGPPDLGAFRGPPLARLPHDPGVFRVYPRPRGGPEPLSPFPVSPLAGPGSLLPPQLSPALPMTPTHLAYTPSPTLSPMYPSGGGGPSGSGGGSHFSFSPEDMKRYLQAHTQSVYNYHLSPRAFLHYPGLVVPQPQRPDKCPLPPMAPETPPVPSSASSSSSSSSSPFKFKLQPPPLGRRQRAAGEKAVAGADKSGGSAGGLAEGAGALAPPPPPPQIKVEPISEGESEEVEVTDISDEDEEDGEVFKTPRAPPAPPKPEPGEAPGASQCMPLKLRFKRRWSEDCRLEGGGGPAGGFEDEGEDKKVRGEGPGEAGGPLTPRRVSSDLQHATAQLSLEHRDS
The method in brief:
(§1)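 Pools were built from human transcription factors expressed in yeast as GST fusions, captured on glutathione beads and DNA-barcoded, along with a tag-only sample. Incubation with 200 nmole of a 16-mer random double-stranded DNA library lasted 30 min at room temperature in Tris/NaCl/DTT/glycerol buffer, and was followed by washing, 0.1% formaldehyde crosslinking, proximity ligation, PCR amplification and Illumina NextSeq500 sequencing. Binding signal is the quotient of each hexamer's read frequency for a factor and its frequency for the tag-only sample.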

The target in experiment [2] is T2, ETV3L (Homo sapiens, UniProt Q6ZN32 1-361).
T2 sequence: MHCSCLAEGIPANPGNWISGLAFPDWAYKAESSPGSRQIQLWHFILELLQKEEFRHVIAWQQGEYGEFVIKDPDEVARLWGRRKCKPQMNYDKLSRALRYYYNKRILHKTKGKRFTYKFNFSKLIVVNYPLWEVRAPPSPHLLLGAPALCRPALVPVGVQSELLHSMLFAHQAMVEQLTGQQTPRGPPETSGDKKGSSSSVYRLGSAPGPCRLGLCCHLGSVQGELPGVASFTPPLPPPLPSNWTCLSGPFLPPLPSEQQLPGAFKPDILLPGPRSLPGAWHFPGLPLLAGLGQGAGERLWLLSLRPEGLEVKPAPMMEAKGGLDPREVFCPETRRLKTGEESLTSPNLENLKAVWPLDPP
Put shortly:
as §1

In experiment [3] the target is T3, ETS2 (Homo sapiens, UniProt P15036 1-469).
T3 sequence: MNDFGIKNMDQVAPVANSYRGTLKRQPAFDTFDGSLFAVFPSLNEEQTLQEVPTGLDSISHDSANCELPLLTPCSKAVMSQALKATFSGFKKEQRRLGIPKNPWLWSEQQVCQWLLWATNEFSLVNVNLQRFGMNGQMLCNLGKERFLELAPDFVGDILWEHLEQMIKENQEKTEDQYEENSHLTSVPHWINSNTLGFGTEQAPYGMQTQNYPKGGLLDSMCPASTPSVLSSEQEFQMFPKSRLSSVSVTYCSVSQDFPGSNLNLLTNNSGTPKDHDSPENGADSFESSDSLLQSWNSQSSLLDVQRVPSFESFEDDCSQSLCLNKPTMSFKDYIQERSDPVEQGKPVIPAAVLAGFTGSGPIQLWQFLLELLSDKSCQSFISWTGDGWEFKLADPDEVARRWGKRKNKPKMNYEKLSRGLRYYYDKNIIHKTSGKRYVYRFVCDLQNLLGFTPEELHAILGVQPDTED
Put shortly:
as §1

The target in experiment [4] is T4, SPDEF (Homo sapiens, UniProt O95238 1-335).
T4 sequence: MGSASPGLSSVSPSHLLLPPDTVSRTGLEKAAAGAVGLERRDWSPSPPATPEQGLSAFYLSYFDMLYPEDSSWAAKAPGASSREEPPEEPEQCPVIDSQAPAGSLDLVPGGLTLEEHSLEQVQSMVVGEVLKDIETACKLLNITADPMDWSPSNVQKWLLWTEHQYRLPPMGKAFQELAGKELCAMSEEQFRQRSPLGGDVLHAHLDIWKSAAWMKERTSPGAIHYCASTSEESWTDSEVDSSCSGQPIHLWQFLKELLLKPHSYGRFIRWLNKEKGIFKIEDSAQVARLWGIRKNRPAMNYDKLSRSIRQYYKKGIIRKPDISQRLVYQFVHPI
The method in brief:
as §1

Experiment [5] concerns the target T5, ETV7 (Homo sapiens, UniProt Q9Y603 1-341).
T5 sequence: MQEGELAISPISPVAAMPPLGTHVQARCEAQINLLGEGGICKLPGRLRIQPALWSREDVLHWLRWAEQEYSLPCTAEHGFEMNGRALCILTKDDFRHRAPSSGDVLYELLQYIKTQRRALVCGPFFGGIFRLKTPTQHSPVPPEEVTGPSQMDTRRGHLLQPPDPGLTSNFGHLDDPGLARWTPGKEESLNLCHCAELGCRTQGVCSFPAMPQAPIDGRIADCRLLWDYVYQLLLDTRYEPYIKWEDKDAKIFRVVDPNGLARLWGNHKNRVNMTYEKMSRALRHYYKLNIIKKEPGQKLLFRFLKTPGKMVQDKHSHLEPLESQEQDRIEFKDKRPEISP
The method in brief:
as §1

The target in experiment [6] is T6, ELF5 (Homo sapiens, UniProt Q9UKW6-2 1-255).
T6 sequence: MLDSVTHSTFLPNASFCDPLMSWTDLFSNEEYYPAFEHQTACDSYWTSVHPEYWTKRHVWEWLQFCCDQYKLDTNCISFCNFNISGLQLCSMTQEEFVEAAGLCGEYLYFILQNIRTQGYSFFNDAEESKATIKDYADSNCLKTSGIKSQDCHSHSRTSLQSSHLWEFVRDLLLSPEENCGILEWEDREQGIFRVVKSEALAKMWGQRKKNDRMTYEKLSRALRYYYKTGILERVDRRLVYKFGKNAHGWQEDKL
The method in brief:
as §1

In experiment [7] the target is T7, ETV3 (Homo sapiens, UniProt P41162-2 1-143).
T7 sequence: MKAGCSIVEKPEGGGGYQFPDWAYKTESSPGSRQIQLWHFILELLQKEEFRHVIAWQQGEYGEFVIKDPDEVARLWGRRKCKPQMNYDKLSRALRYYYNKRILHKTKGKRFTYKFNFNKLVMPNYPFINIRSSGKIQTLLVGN
Put shortly: as §1

Experiment [8] addresses ETV6 (Homo sapiens, UniProt P41212 1-452). Put shortly:
as §1

Sequence of ETV6 (P41212 whole entry): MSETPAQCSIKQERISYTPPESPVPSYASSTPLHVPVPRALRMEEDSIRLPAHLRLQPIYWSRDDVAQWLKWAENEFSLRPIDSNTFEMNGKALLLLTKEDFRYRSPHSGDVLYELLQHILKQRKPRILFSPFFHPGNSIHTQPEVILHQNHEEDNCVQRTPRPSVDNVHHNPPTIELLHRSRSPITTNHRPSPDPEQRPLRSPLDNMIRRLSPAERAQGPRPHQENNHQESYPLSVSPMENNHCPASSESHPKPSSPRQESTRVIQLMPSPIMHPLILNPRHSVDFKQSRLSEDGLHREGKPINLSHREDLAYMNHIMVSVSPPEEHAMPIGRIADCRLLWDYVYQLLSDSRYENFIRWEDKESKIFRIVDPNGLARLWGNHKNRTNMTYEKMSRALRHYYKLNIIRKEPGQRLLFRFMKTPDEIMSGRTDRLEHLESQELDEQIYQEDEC

Turning to CATGCT, the binding signal in experiment [1] is 1.2 fold enrichment (6-mer frequency, TF over GST control); in experiment [2], 1.35 fold enrichment (6-mer frequency, TF over GST control); in experiment [3], 1.25 fold enrichment (6-mer frequency, TF over GST control); in experiment [4], 1.2 fold enrichment (6-mer frequency, TF over GST control); in experiment [5], 1.2 fold enrichment (6-mer frequency, TF over GST control); in experiment [6], 1.19 fold enrichment (6-mer frequency, TF over GST control). In addition, the binding signal is 1.19 fold enrichment (6-mer frequency, TF over GST control) in experiment [7] and 1.28 fold enrichment (6-mer frequency, TF over GST control) in experiment [8].
On to CGAAAC, for which the binding signal in experiment [1] is 1.24 fold enrichment (6-mer frequency, TF over GST control); in experiment [2], 1.22 fold enrichment (6-mer frequency, TF over GST control); in experiment [3], 1.16 fold enrichment (6-mer frequency, TF over GST control); in experiment [4], 1.22 fold enrichment (6-mer frequency, TF over GST control); in experiment [5], 1.22 fold enrichment (6-mer frequency, TF over GST control); in experiment [6] it was 1.12 fold enrichment (6-mer frequency, TF over GST control). The binding signal in experiment [7] is 1.08 fold enrichment (6-mer frequency, TF over GST control); in experiment [8] it was 1.16 fold enrichment (6-mer frequency, TF over GST control).
For CTACAA, the binding signal is 1.05 fold enrichment (6-mer frequency, TF over GST control) in experiment [1]; 1.15 fold enrichment (6-mer frequency, TF over GST control) in experiment [2]; 1.16 fold enrichment (6-mer frequency, TF over GST control) in experiment [3]; 1.14 fold enrichment (6-mer frequency, TF over GST control) in experiment [4]; 1.01 fold enrichment (6-mer frequency, TF over GST control) in experiment [5]; 1.16 fold enrichment (6-mer frequency, TF over GST control) in experiment [6]. The binding signal in experiment [7] is 1.1 fold enrichment (6-mer frequency, TF over GST control); in experiment [8], 1.18 fold enrichment (6-mer frequency, TF over GST control).
With CCCTCC, the binding signal in experiment [1] was 1.58 fold enrichment (6-mer frequency, TF over GST control); in experiment [2], 1.31 fold enrichment (6-mer frequency, TF over GST control); in experiment [3], 1.51 fold enrichment (6-mer frequency, TF over GST control); in experiment [4], 1.36 fold enrichment (6-mer frequency, TF over GST control); in experiment [5], 1.37 fold enrichment (6-mer frequency, TF over GST control); in experiment [6] it was 1.34 fold enrichment (6-mer frequency, TF over GST control). The binding signal in experiment [7] is 1.39 fold enrichment (6-mer frequency, TF over GST control); in experiment [8], 1.4 fold enrichment (6-mer frequency, TF over GST control).
TAATGT: the binding signal in experiment [1] was 1.06 fold enrichment (6-mer frequency, TF over GST control); in experiment [2], 1.11 fold enrichment (6-mer frequency, TF over GST control); in experiment [3], 1.09 fold enrichment (6-mer frequency, TF over GST control); in experiment [4], 1.12 fold enrichment (6-mer frequency, TF over GST control); in experiment [5] it was 1.19 fold enrichment (6-mer frequency, TF over GST control); in experiment [6], 1.07 fold enrichment (6-mer frequency, TF over GST control). Moreover, the binding signal in experiment [7] is 1.05 fold enrichment (6-mer frequency, TF over GST control); in experiment [8], 1.09 fold enrichment (6-mer frequency, TF over GST control).
CAATTG: the binding signal in experiment [1] was 1.29 fold enrichment (6-mer frequency, TF over GST control); in experiment [2], 1.2 fold enrichment (6-mer frequency, TF over GST control); in experiment [3] it was 1.26 fold enrichment (6-mer frequency, TF over GST control); in experiment [4], 1.12 fold enrichment (6-mer frequency, TF over GST control); in experiment [5], 1.32 fold enrichment (6-mer frequency, TF over GST control); in experiment [6] it was 1.21 fold enrichment (6-mer frequency, TF over GST control). Also, the binding signal was 1.2 fold enrichment (6-mer frequency, TF over GST control) in experiment [7] and 1.23 fold enrichment (6-mer frequency, TF over GST control) in experiment [8].
As for CGTTCC, the binding signal in experiment [1] is 1.4 fold enrichment (6-mer frequency, TF over GST control); in experiment [2], 1.43 fold enrichment (6-mer frequency, TF over GST control); in experiment [3], 1.48 fold enrichment (6-mer frequency, TF over GST control); in experiment [4], 1.5 fold enrichment (6-mer frequency, TF over GST control); in experiment [5], 1.3 fold enrichment (6-mer frequency, TF over GST control); in experiment [6], 1.65 fold enrichment (6-mer frequency, TF over GST control). For the same sequence, the binding signal in experiment [7] is 1.41 fold enrichment (6-mer frequency, TF over GST control); in experiment [8], 1.42 fold enrichment (6-mer frequency, TF over GST control).
In the case of ATTAAG, the binding signal is 1.16 fold enrichment (6-mer frequency, TF over GST control) in experiment [1]; 1.09 fold enrichment (6-mer frequency, TF over GST control) in experiment [2]; 1.01 fold enrichment (6-mer frequency, TF over GST control) in experiment [3]; 1.13 fold enrichment (6-mer frequency, TF over GST control) in experiment [4]; 1.12 fold enrichment (6-mer frequency, TF over GST control) in experiment [5]; 1.02 fold enrichment (6-mer frequency, TF over GST control) in experiment [6]. The binding signal in experiment [7] was 1.04 fold enrichment (6-mer frequency, TF over GST control); in experiment [8], 1.11 fold enrichment (6-mer frequency, TF over GST control).
